Only some compounds are listed: those with a hit (about 11% of all), similar ones and a draw of the others.
AmpC no deterg: AmpC beta-lactamase inhibition without detergent; AmpC nitrocefin hydrolysis, absorbance 480 nm, 0.0001% Triton; Potency, µM (top dose mostly 57.1 µM), inactives show top-dose activity change, negative = inhibition, usual class: inhibitors; actives 0.52% (n = 330,000); AID 485341;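 also: plate controls were no compound for no effect and no enzyme for full effect; nearly all actives have a fitted effect of over 20% in size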
Target sequence (P00811 whole entry, looked up): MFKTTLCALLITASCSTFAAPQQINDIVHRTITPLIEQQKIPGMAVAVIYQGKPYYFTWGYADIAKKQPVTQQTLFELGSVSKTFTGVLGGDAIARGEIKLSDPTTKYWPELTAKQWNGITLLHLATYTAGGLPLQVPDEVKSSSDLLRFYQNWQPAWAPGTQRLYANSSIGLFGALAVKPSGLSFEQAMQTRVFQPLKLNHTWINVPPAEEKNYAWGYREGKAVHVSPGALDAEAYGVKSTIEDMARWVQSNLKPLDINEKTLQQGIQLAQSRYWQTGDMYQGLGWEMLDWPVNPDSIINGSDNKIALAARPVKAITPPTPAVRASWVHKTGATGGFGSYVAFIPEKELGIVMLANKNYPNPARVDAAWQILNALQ
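20 mM phosphate pH 7.0 + 0.01% (detergent screen) or 0.0001% Triton X-100; 5.3 nM AmpC reagent; cpd preinc 15 min RT; nitrocefin (800 uM stock) to start; A480 q20 s × 4 min; Activity was normalised to no-enzyme and no-compound control wells.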
AMA1 RON2 block: AMA1-RON2 (P. falciparum) interaction inhibition | AlphaScreen AMA1-biotinylated RON2 peptide binding | Potency, µM (titrated, usually from 58.2 µM), without a hit: at the top dose activity change, negative = inhibition, usual class: inhibitors | actives 0.2% (n = 360,000);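 also: 0% = vehicle wells and -100% = peptide control; nearly all actives have a fitted effect of over 45% in size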
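AMA1 (3D7) with his tag at 25 nM final met compounds first, then biotinylated RON2 peptide at 25 nM; detection used donor plus acceptor beads, 10 µg/mL apiece, read by AlphaScreen after 30 min at room temperature.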
Pf growth 48h: inhibits P. falciparum growth in the first generation, 48 h | P. falciparum luciferase growth in erythrocytes, 48 h | Potency, µM (series often up to 28.7 µM), for the others: top-dose activity change, negative = inhibition, usual class: inhibitors | actives 5.9% (n = 310,000) | AID 504832
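Read-out is firefly luciferase luminescence from an integrated reporter in P. falciparum, so falling signal marks reduced parasite growth. Infected erythrocytes were at 2% hematocrit and 0.1% parasitemia (final) in Albumax-supplemented RPMI 1640.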
Pf growth 96h: P. falciparum growth inhibition at 96 hour, primary screen for plastid delayed-death inhibitors; P. falciparum luciferase reporter growth, 96 h; Potency, µM (highest dose often 28.7 µM), for the others: at the top dose activity change, negative = inhibition, actives largely listed as inhibitors; actives 6.9% (n = 320,000); AID 504834
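Infected RBCs, 2% Hct / 0.05% parasitemia final; luciferase-reporter P. falciparum; cpd 96 h, 37 C, 5% CO2; luciferase detection reagent; luminescence.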
AmpC inh detg: blocks E. coli AmpC beta-lactamase in detergent assay; P00811; AmpC hydrolysis of nitrocefin, absorbance 480 nm, 0.01% Triton; Potency, µM (highest dose often 114 µM), for the others: at the top dose activity change, negative = inhibition, hits mostly inhibitors; actives 0.041% (n = 370,000);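 also: 0% = no-compound wells and -100% = no-enzyme wells; nearly all actives have a fitted effect of over 25% in size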
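AmpC (5.3 nM in the dispensed reagent) in 20 mM phosphate pH 7.0 with 0.01% (detergent screen) or 0.0001% Triton X-100 was preincubated with compounds for 15 min at room temperature. Nitrocefin was then added from an 800 uM solution, and hydrolysis was followed at 480 nm.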
HCV inh: inhibitors of hepatitis C virus infection; Huh7.5.1 HCVcc-Cre infection, luciferase reporter, 44 h; Potency, µM (series often up to 41.8 µM), for inactives: top-dose activity change, negative = inhibition, hits mostly inhibitors; actives 3.4% (n = 340,000)
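Reporter virus HCVcc-Cre (~0.5 moi) infects cells exposed to compound; seeding density 1,000 cells/well with 4 h settling beforehand. Luminescence, 15 sec read, taken 44 h post-infection following a 15 min RT substrate incubation.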
The depositor's hits bear a star; ? = inconclusive; / = not tested or not shown; [ ] = another dose, or the depositor's remark. Calls follow the shape of the dose curve; as a rule, active = well fitted curve in the direction sought with a large enough effect; inconclusive = small, poorly fitted or top-dose-only effect, or another doubt; inactive = no such curve, though single readings can be large; an effect the other way counts as inactive or inconclusive. Unless noted, % is scaled to controls: 0 for no effect and ±100 for the full control effect; potency is read from the fitted curve at half-maximal effect.

SMILES	AmpC no deterg	AMA1 RON2 block	Pf growth 48h	Pf growth 96h	AmpC inh detg	HCV inh
CCOc1ccc(NC(=O)Cn2c(=O)n(CCCC(=O)NC3CCN(Cc4ccccc4)CC3)c(=O)c3ccccc32)cc1	154%	-7%	5.2µM*	-22%	-14%	?
CN(/N=C/c1ccc([N+](=O)[O-])o1)c1ccccc1	-23%	13µM*	12%	3%	4%	-6%
COc1ccc(C(C)=O)cc1CSc1nnc(SCc2cc(C(C)=O)ccc2OC)s1	-21%	-11%	?	?	?	0%
Cc1ccccc1-c1noc(-c2cc(C(C)C)[nH]n2)n1	/	/	/	/	4%	/
Cc1ccccc1CSc1nc2ccsc2c(=O)n1CCC(C)C	/	/	/	/	-3%	/
O=C1c2cnccc2CN1Cc1ccccc1	-7%	3%	41%	3.3µM*	-21%	4%
Cc1cn2c(=O)cc(COc3cccc(NC(=O)c4ccccc4Cl)c3)nc2s1	/	/	/	/	-6%	/
COc1ccc2c(c1)c(=O)c(S(=O)(=O)c1ccccc1)cn2CC(=O)Nc1ccc(C)c(Cl)c1	/	/	/	/	-3%	/
COc1ccccc1-c1nnc2n(CCc3ccccc3)c(=O)c3ccccc3n12	/	/	/	/	-4%	/
COc1ccc(NC(=O)C(=O)NCc2ccco2)c(OC)c1	/	/	/	/	12%	/
N=c1sccn1CC(=O)Nc1cccc(S(=O)(=O)N2CCCCCC2)c1	-31%	-2%	-15%	?	-10%	10µM*
[O-][n+]1c2c(nn1-c1ccccc1)/C(=N/O)CCC2	-16%	-5%	10%	?	-1%	12%
CCOc1ccc(N2C(=O)CC(N3CCN(c4ccc(Cl)cc4)CC3)C2=O)cc1 (stereo unspecified)	-7%	-4%	1%	3.3µM*	-2%	5%
CCCCn1c(N2CCC(Cc3ccccc3)CC2)nc2c1c(=O)[nH]c(=O)n2C	125%	-13%	9.3µM*	?	-1%	35µM*
CC(C)N1CCC(N2CCN(C3CCCC3)CC2CCO)CC1 (stereo unspecified)	-28%	-11%	-14%	13µM*	-9%	4%
Cc1ccc2[nH]c(C(=O)N3CCCCC3)cc2c1	-26%	-3%	62%	149%	-14%	5%
COc1cc(/C=N/OCC(=O)NC23CC4CC(CC(C4)C2)C3)ccc1OCc1ccccc1	-1%	-19%	?	9.3µM*	2%	?
CC(C)(C)c1ccc(C2NC(=O)c3n[nH]c(-c4cccs4)c32)cc1 (stereo unspecified)	/	/	/	/	0%	/
CCCc1cc(=O)[nH]c(SCc2nc(-c3ccc(OC)cc3)no2)n1	/	/	/	/	-6%	/
CC1(C)Cc2c(c(N3CCOCC3)nc3snc(Br)c23)CO1	27%	8%	0.52µM*	0.66µM*	?	?
CC(C)(C)OC(=O)NCCCCCNC(=O)c1nc[nH]c1C(=O)N1CCN(C(=O)OC(C)(C)C)CC1	101%	7%	?	?	-6%	17%
CCOC(=O)C1=C(C)Nc2ccccc2N/C1=N\S(=O)(=O)c1ccc(Cl)cc1	-9%	46%	-10%	6%	7%	8%
Cc1ccc(S(=O)(=O)c2cnc(-c3ccccc3)nc2N2CCCCC2)cc1	-1%	0%	13µM*	-8%	7%	?
CCN(CC)CCCNc1cc(C)c(C#N)c2nc3ccccc3n12	/	-2%	/	/	/	/
COc1ccccc1C(=O)Nc1cccc(C(=O)OCc2cc(=O)n3c4c(sc3n2)CCCC4)c1	/	/	/	/	1%	/
SMILES	AmpC no deterg	AMA1 RON2 block	Pf growth 48h	Pf growth 96h	AmpC inh detg	HCV inh
COc1cc(C2C(C#N)=C(N)OC3=C2C(=O)CC(C)(C)C3)cc2c1OCO2 (stereo unspecified)	/	-17%	/	/	/	10µM*
CCOC(=O)N1CCC(N(CCN(C)C)C(=S)Nc2cccc(Cl)c2)CC1	-11%	4%	-12%	-18%	8%	?
O=[N+]([O-])c1c(Nc2ccc(O)cc2)cc(Cl)c2nonc12	-22%	-13%	/	-24%	-15%	7.1µM*
CCOC(=O)Cn1c(=O)c(F)cn(Cc2ccc(OC)c([N+](=O)[O-])c2)c1=O	-4%	-5%	6%	10µM*	1%	0%
Cc1ccccc1Nc1ncnc2c1cnn2-c1ccccc1	-28%	-2%	-16%	3%	-3%	11µM*
Cc1onc(-c2c(Cl)cccc2Cl)c1C(=O)NC1C(=O)N2C1SC(C)(C)C2C(=O)O (stereo unspecified)	?	24%	-6%	-17%	?	-3%
O=C(COC(=O)c1cc(-c2ccccc2)nc2ccccc12)c1ccc(Br)cc1	/	/	/	/	5%	/
COc1ccc(C(CNc2ccc(S(=O)(=O)N3CCCC3)cc2[N+](=O)[O-])N2CCCC2)cc1 (stereo unspecified)	102%	-4%	?	10µM*	?	?
CCOC(=O)c1cccc(NC(=O)C(CC(C)C)N2Cc3ccccc3C2=O)c1 (stereo unspecified)	/	/	/	/	-1%	/
CC1=CC(C)(C)[N+](C)(C)c2ccc(C)cc21	-16%	-4%	2.6µM*	?	?	11%
CC1(C)Cc2c(C#N)c(SCCO)nc(N3CCOCC3)c2CO1	8%	-6%	?	?	-14%	?
Cc1ccc(C(=O)NCCN2C3=NC[C@H](C(C)C)N3C[C@H]2Cc2ccc(O)cc2)cc1Br	-2%	-5%	4.7µM*	2.6µM*	6%	?
CCC(C(=O)NCc1cccc(C)c1)n1nc(C)c2c(C)n(-c3ccccc3)nc2c1=O (stereo unspecified)	2%	-2%	?	20%	3%	13µM*
CNC(=S)N(CCc1c(C)[nH]c2ccccc12)Cc1cc(OC)c(OC)c(OC)c1	72%	-9%	?	?	?	-15%
COc1cc2ncnc(N[C@H](C)c3ccccc3)c2cc1OC	-4%	2%	?	13µM*	-13%	?

Screening results from PubChem BioAssay.
